Here are results for 33 compounds from PubChem BioAssay (Tox21).

Structures are written as SMILES. Where “and” joins values, the source holds several entries; their conditions need not be identical. Equal entries are not always repeated. More than one record can exist for a structure, and the calls need not agree. Calls of active or inactive are those of the source. A call without a number means that no potency is given here. Unless noted, calls come from the whole dose curve.
Potency is the fitted concentration of half-maximal effect.

Chain of Estrogen receptor (Homo sapiens) (P03372 whole entry, looked up): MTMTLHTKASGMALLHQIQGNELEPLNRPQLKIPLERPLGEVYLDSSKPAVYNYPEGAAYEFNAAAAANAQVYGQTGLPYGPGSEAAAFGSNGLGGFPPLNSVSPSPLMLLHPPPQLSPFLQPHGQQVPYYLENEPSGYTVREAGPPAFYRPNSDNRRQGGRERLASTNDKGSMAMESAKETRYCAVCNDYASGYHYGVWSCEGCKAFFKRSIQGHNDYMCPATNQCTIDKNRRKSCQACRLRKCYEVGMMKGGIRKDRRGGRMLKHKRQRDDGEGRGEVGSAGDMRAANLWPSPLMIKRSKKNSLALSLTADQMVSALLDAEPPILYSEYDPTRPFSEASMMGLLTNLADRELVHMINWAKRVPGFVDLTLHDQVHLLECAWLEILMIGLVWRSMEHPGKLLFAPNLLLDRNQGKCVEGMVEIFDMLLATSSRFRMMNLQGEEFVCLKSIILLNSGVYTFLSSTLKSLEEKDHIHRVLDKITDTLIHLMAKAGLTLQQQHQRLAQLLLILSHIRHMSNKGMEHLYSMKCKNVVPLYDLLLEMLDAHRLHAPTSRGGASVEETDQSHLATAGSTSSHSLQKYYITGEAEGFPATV

System in the first experiment: not listed separately
Briefly: qHTS assay to identify small molecule antagonists of the thyroid receptor (TR) signaling pathway (AID 743065; active = well fitted inhibition curve with a large enough effect in the repeat runs; inconclusive = weak or mixed curves; inactive = no such curve, though single readings can be large or run the other way; note: nearly all actives have a fitted effect of over 55% in size). As to conditions: GH3.TRE-Luc, T3-stimulated luciferase inhibition, 23.5 h; series mostly up to 70.3 µM. An outline of the steps: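 Antagonism measured as loss of luciferase signal in GH3 cells stably carrying a TRE-luciferase reporter, co-treated with compound and T3 (1 nM final) for 23.5 h at 37 C. Viability was read in the same well by CellTiter-Fluor.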
Background: Quantitative high-throughput screening tests each substance at several concentrations.
In the case of `O=S(=O)(Cl)c1ccccc1`, the Potency entry is “inactive”.
Turning to `COC(=O)C(Br)CBr` (stereo not drawn), the Potency entry is “inactive”.
Regarding `ClCc1ccccc1`, the Potency result is “inactive”.
Still for that read-out and setting: then `CCOP(=O)(OCC)O/C(=C/Cl)c1ccc(Cl)cc1Cl`, with 29.8 µM (active) and 61.1 µM (active); and `C=CCC1([C@H](C)CCC)C(=O)NC(=O)NC1=O`, with “inactive”.
Regarding `C=CCN1CC[C@]23c4c5ccc(O)c4O[C@H]2C(=O)CC[C@@]3(O)[C@H]1C5`, the Potency entry was “inactive”.
Consider `COc1nn(C(=O)NS(=O)(=O)c2ccccc2OC(F)(F)F)c(=O)n1C`, for which the Potency entry was “inactive”.
Same read-out and setting: for `CCOc1nc(F)cc2nc(S(=O)(=O)Nc3c(Cl)cccc3Cl)nn12` the value was “inactive”; for `Cn1cc[n+](C)c1` (tested in a mixture with another compound), “inactive”; for `ClCC(Br)CBr` (stereo not drawn), “inactive”.
Turning to `O=C(O)C(F)(F)C(F)(F)C(F)(F)C(F)(F)C(F)(F)C(F)(F)C(F)(F)C(F)(F)C(F)(F)C(F)(F)F`, the Potency result is “inactive”.
Still for that read-out and setting: for `CCOC(=O)CBr` the value was “inactive”; for `O=C(O)C(F)(F)C(F)(F)C(F)(F)C(F)(F)C(F)(F)C(F)(F)C(F)(F)C(F)(F)C(F)(F)F`, “inactive”.
On to `N#CCc1ccccc1`, for which the Potency result was “inactive”.

In the next experiment the test system is thyroid hormone receptor (rat, GH3 cells). Kind of experiment: qHTS assay to identify small molecule agonists of the thyroid receptor (TR) signaling pathway (AID 743066). The note with it: GH3.TRE-Luc cells, TR agonist luciferase, 24 h; series mostly up to 83.9 µM.
For `O=S(=O)(Cl)c1ccccc1`, the Potency entry is “inactive”.
The same measure, in the same setting: then `C#CCOC(C(=O)OCCN(C)C)(c1ccccc1)c1ccccc1`, with “inactive”; and `BrCCCCBr`, with “inactive”.
The same measure, in the same setting: for `CCn1cc[n+](C)c1` the value was “inactive and 49.2 µM (active)”; for `CCN(C)N=O`, “inactive”.
For the compound `ClCc1ccccc1`, the Potency result is “inactive”.
As for `CCOP(=O)(OCC)O/C(=C/Cl)c1ccc(Cl)cc1Cl`, the Potency entry was “inactive”.
The same measure, in the same setting: then `C=CCC1([C@H](C)CCC)C(=O)NC(=O)NC1=O`, with “inactive”; and `C=CCN1CC[C@]23c4c5ccc(O)c4O[C@H]2C(=O)CC[C@@]3(O)[C@H]1C5`, with “inactive”; and `COc1nn(C(=O)NS(=O)(=O)c2ccccc2OC(F)(F)F)c(=O)n1C`, with “inactive”.
As for `O=C1CN=C(c2ccccc2)c2cc(Cl)ccc2N1CC1CC1`, the Potency result is “inactive”.
On to `CCOc1nc(F)cc2nc(S(=O)(=O)Nc3c(Cl)cccc3Cl)nn12`, for which the Potency result is “inactive”.
`C(=NC1CCCCC1)=NC1CCCCC1`: the Potency entry was “inactive”.
For `Cn1cc[n+](C)c1` (tested in a mixture with another compound), the Potency result is “inactive”.
The same measure, in the same setting: for `CNC(C)Cc1ccccc1OC` (stereo not drawn) the value was “inactive”; for `O=[Se]=O`, “inactive”; for `ClCC(Br)CBr` (stereo not drawn), “inactive”.
Take `CCOP(=S)(OCC)SCn1nnc2ccccc2c1=O`: the Potency entry is “inactive”.
Consider `CC(O)(CS(=O)(=O)c1ccc(F)cc1)C(=O)Nc1ccc(C#N)c(C(F)(F)F)c1` (stereo not drawn), for which the Potency result was “inactive”.
The same measure, in the same setting: then `COc1cc(CC(C)N)cc2c1OCO2` (stereo not drawn), with “inactive”.
On the same count and under the same terms, then `O=C(O)C(F)(F)C(F)(F)C(F)(F)C(F)(F)C(F)(F)C(F)(F)C(F)(F)C(F)(F)C(F)(F)C(F)(F)F`, with “inactive”; and `CCOC(=O)CBr`, with “inactive”; and `O=C(O)C(F)(F)C(F)(F)C(F)(F)C(F)(F)C(F)(F)C(F)(F)C(F)(F)C(F)(F)C(F)(F)F`, with “inactive”.
The same measure, in the same setting: for `COc1c(C(C)(C)C)cc([N+](=O)[O-])c(C)c1[N+](=O)[O-]` the value was “inactive”; for `N#CCc1ccccc1`, “inactive”; for `CCOP(=O)(OCC)SCCSCC`, “inactive”.

In a further experiment the target is Estrogen receptor (Homo sapiens) (UniProt P03372). Kind of experiment: qHTS assay to identify small molecule antagonists of the estrogen receptor alpha (ER-alpha) signaling pathway (AID 743069; active = well fitted curve in the direction sought with a large enough effect in the signal ratio in the repeat runs, not every such curve was filed as active; inconclusive = weak or mixed curves, or effect the other way; inactive = no such curve, though single readings can be large or run the other way; the % refers to the signal ratio). As to conditions: HEK293 ER-alpha-UAS-bla, beta-lactamase ratio, antagonist mode; series mostly up to 69.4 µM. A digest of the protocol:
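Fluorescence intensity from a beta-lactamase FRET substrate served as the read-out. Cells: HEK293 with stably integrated ER-alpha-UAS-bla reporter. Agonist 17beta-estradiol was co-added with compounds; incubation 18 hr at 37C, substrate 2 hr at room temperature.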
For `BrCCCCBr`, the Potency entry is “inactive”.
Consider `COC(=O)C(Br)CBr` (stereo not drawn), for which the Potency result was “inactive”.
As to `N#Cc1ccc(Cl)cc1`, the Potency entry was “inactive”.
Regarding `CCN(C)N=O`, the Potency entry is “inactive”.
Same read-out and setting: then `ClCc1ccccc1`, with “inactive”; and `CCOP(=O)(OCC)O/C(=C/Cl)c1ccc(Cl)cc1Cl`, with 21.9 µM [inconclusive] (active); and `C=CCC1([C@H](C)CCC)C(=O)NC(=O)NC1=O`, with “inactive”.
Regarding `C=CC(C)=O`, the Potency result is “inactive”.
The same measure, in the same setting: for `CCOc1nc(F)cc2nc(S(=O)(=O)Nc3c(Cl)cccc3Cl)nn12` the value was “inactive”; for `O=C(CBr)OCc1ccccc1`, “inactive”; for `C(=NC1CCCCC1)=NC1CCCCC1`, “inactive and 3.89 µM [inconclusive] (active)”.
Consider `Cn1cc[n+](C)c1` (tested in a mixture with another compound), for which the Potency entry is “inactive”.
Consider `CNC(C)Cc1ccccc1OC` (stereo not drawn), for which the Potency result was “inactive”.
Still for that read-out and setting: for `O=[Se]=O` the value was 6.12 µM [inconclusive] (active); for `ClCC(Br)CBr` (stereo not drawn), “inactive”; for `O=C(O)C(F)(F)C(F)(F)C(F)(F)C(F)(F)C(F)(F)C(F)(F)C(F)(F)C(F)(F)C(F)(F)F`, 15.5 µM [inhibitor] (active).
For `COc1c(C(C)(C)C)cc([N+](=O)[O-])c(C)c1[N+](=O)[O-]`, the Potency result is “inactive”.
The same measure, in the same setting: for `N#CCc1ccccc1` the value was “inactive”; for `CCOP(=O)(OCC)SCCSCC`, “inactive”.

System in the next experiment: not listed separately
Kind of experiment: qHTS assay to identify small molecule antagonists of the estrogen receptor alpha (ER-alpha) signaling pathway - cell viability counter screen (AID 743074). Note: nearly all actives have a fitted effect of over 45% in size. As to conditions: ERalpha-bla HEK293 viability, CellTiter-Glo luminescence, 18 h; series mostly up to 69.4 µM.
`O=S(=O)(Cl)c1ccccc1`: the Potency result was “inactive”.
Regarding `C#CCOC(C(=O)OCCN(C)C)(c1ccccc1)c1ccccc1`, the Potency entry is “inactive”.
On to `BrCCCCBr`, for which the Potency result is “inactive”.
For `CCn1cc[n+](C)c1`, the Potency result is “inactive”.
On the same count and under the same terms, then `COC(=O)C(Br)CBr` (stereo not drawn), with “inactive”; and `CCN(C)N=O`, with “inactive”.
Still for that read-out and setting: for `ClCc1ccccc1` the value was “inactive”.
As to `CCOP(=O)(OCC)O/C(=C/Cl)c1ccc(Cl)cc1Cl`, the Potency result is “inactive”.
The same measure, in the same setting: then `C=CCC1([C@H](C)CCC)C(=O)NC(=O)NC1=O`, with “inactive”; and `C=CCN1CC[C@]23c4c5ccc(O)c4O[C@H]2C(=O)CC[C@@]3(O)[C@H]1C5`, with “inactive”; and `COc1nn(C(=O)NS(=O)(=O)c2ccccc2OC(F)(F)F)c(=O)n1C`, with “inactive”.
On the same count and under the same terms, then `O=C(O)CC(Cl)C(=O)O` (stereo not drawn), with “inactive”; and `O=C1CN=C(c2ccccc2)c2cc(Cl)ccc2N1CC1CC1`, with “inactive”.
Regarding `C=CC(C)=O`, the Potency result was “inactive”.
Same read-out and setting: for `CCOc1nc(F)cc2nc(S(=O)(=O)Nc3c(Cl)cccc3Cl)nn12` the value was “inactive”; for `O=C(CBr)OCc1ccccc1`, “inactive”; for `C=CC(=O)OC(C)(C)C`, “inactive”.
For `C(=NC1CCCCC1)=NC1CCCCC1`, the Potency entry was “inactive”.
Turning to `Cn1cc[n+](C)c1` (tested in a mixture with another compound), the Potency entry is “inactive”.
With `CNC(C)Cc1ccccc1OC` (stereo not drawn), the Potency entry is “inactive”.
Consider `ClCC(Br)CBr` (stereo not drawn), for which the Potency result was “inactive”.
As for `ClCCCCBr`, the Potency entry was “inactive”.
As for `CCOP(=S)(OCC)SCn1nnc2ccccc2c1=O`, the Potency was 49 µM (active).
On the same count and under the same terms, for `CC(O)(CS(=O)(=O)c1ccc(F)cc1)C(=O)Nc1ccc(C#N)c(C(F)(F)F)c1` (stereo not drawn) the value was “inactive”.
Regarding `CCOC(=O)CBr`, the Potency entry was “inactive”.
Same read-out and setting: then `O=C(O)C(F)(F)C(F)(F)C(F)(F)C(F)(F)C(F)(F)C(F)(F)C(F)(F)C(F)(F)C(F)(F)F`, with “inactive”; and `COc1c(C(C)(C)C)cc([N+](=O)[O-])c(C)c1[N+](=O)[O-]`, with “inactive”.
In the case of `N#CCc1ccccc1`, the Potency entry is “inactive”.
For the compound `CCOP(=O)(OCC)SCCSCC`, the Potency result is “inactive”.
